The values that follow come from PubChem BioAssay (NCATS).

Inconclusive results are not listed. Activity calls are given as the source filed them. Unless noted, calls follow the shape of the dose curve; as a rule, active = well fitted curve in the direction sought with a large enough effect; inconclusive = small, poorly fitted or top-dose-only effect, or another doubt; inactive = no such curve, though single readings can be large; an effect the other way counts as inactive or inconclusive. Starred links: 1 amine or outer side, 2 acyl side, 3 side chain; linkers in the order of their positions; H or OH if unused. Positions of bridges follow the written chain, without caps; N, C: chain ends. Non-standard residues stand in square brackets, D forms with d. Residues, ends and D or L forms follow the SMILES beside them. *: point of attachment. X1 = NC1=N[C@@H](O)C[C@@H]([C@@H](N[*:1])C(=O)[*:2])N1; ΔAla(Z-3-ureido) = NC(=O)N/C=C(\N)C(=O)O; β3hOrn = NCCC[C@H](N)CC(=O)*; Dap = NC[C@H](N)C(=O)O Some results are limits rather than exact numbers.

Experiment [1] in a line: AP1 Signaling Pathway (AID 357; active = well fitted curve in either direction with a large enough effect, not every such curve was filed as active;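 also: ME-180 reporter cells stimulated with EGF at its EC50 level; % is scaled to controls: 0 for no effect and ±100 for the full control effect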). A digest of the protocol:
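A ratiometric CCF4 readout (405 nm excitation; 460 and 530 nm emission) quantified AP-1-driven beta-lactamase in ME-180 cells after 5 h with compound and EC50 EGF; AC50 values were derived for activators and inhibitors.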

Experiment [2] can be described thus: NFAT Signaling Pathway (AID 444; active = well fitted curve in either direction with a large enough effect, not every such curve was filed as active;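 also: carbachol stimulus at about its EC50 of 1 µM final; % is scaled to controls: 0 for no effect and ±100 for the full control effect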). The note with it: Jurkat NFAT-bla M1, carbachol, beta-lactamase ratio, 5 h; at 17.2 µM (top of the series) unless noted. Put shortly: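 Jurkat cells carrying an NFAT-driven β-lactamase reporter and co-transfected muscarinic M1 receptor were treated with compound plus carbachol (1 uM final, an EC50 level) for 5 h at 37 °C. CCF4 loading followed for 1 h at RT; 460/530 nm ratio gave %activity.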

Experiment [3] in a line: Stat Signaling Pathway (AID 446; active = well fitted curve in either direction with a large enough effect, not every such curve was filed as active;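 also: ME-180 cervical cancer cells given 40 pM IL-6 alongside compound; SIE-controlled beta-lactamase reporter measured as 460/530 nm FRET emission ratio; % is scaled to controls: 0 for no effect and ±100 for the full control effect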). Put shortly: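 Overnight-plated ME-180 cells bearing a STAT Inducible Element beta-lactamase reporter; 5 h co-exposure to compound and 40 pM IL-6; values normalized to 300 pM IL-6 and 125 nM JAK inhibitor controls.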
Experiment [4] addresses Mitogen-activated protein kinase 10 (Mus musculus) (UniProt Q61831). Briefly: JNK3 AlphaScreen Assay (AID 530; active = well fitted curve in either direction with a large enough effect, not every such curve was filed as active;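 also: kinase came from lysate of stimulated human HepG2 cells; signal reports phosphorylation of biotinylated GST-cJun 1-79 at Ser73 with 10 µM ATP; % is scaled to controls: 0 for no effect and ±100 for the full control effect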). Put shortly: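 Phosphorylation of biotinylated GST-cJun(1-79) at Ser73 is measured by AlphaScreen proximity luminescence. Enzyme is JNK3 in HepG2 lysates activated with interleukin-1beta and tumor necrosis factor alpha; ATP is 10 uM final.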
For experiment [5], the target named is 3',5'-cyclic-AMP phosphodiesterase 4B (Homo sapiens) (UniProt Q07343). The experiment in a line: qHTS Assay for Inhibitors of PDE-IV (AID 607; active = well fitted activation curve with a large enough effect in the main read-out, with a control signal flat, not every such curve was filed as active; also: % of control where 0% means no effect). A digest of the protocol:
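Live HEK293 cells with a modified cyclic nucleotide-gated (CNG) channel report intracellular cAMP via membrane-potential dye fluorescence (ex 535/em 590 nm). Endogenous PDE-IV was targeted. Compounds were tested at up to 22.9 uM final; RO 20-1724 100 uM served as control.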

The nature of experiment [6]: qHTS Assay for Lipid Storage Modulators (AID 1519; calls by dose curve). Conditions: Drosophila S3 cells, BODIPY lipid droplet/cell ratio, laser cytometry, cells loaded with oleic acid; for activity change, negative = inhibition: at 25.7 µM (top of the series). A digest of the protocol: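 Cells seeded at 5,000 per well were treated with compounds over a concentration series and loaded with oleic acid (400 uM, as added). Lipid droplet fluorescence (488 nm excitation, 500-530 nm channel) was read by laser-scanning cytometry and normalized to 20 uM Triacsin C.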

For experiment [7], the target named is Ubiquitin carboxyl-terminal hydrolase 1 (Homo sapiens) (UniProt O94782). The experiment in a line: Inhibitors of USP1/UAF1: Pilot qHTS (AID 504865).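 Also: rhodamine fluorescence freed from ubiquitin-rhodamine substrate followed over time; top concentration of the series differs between compounds; % is scaled to controls: 0 for no effect and ±100 for the full control effect; nearly all actives have a fitted effect of over 35% in size.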 Put shortly: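 Kinetic fluorescence assay: 1nM USP1/UAF1, 15 min compound preincubation, then 150nM Ub-Rho; 480/540 nm.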
Chain of Ubiquitin carboxyl-terminal hydrolase 1 (Homo sapiens) (O94782 whole entry, looked up): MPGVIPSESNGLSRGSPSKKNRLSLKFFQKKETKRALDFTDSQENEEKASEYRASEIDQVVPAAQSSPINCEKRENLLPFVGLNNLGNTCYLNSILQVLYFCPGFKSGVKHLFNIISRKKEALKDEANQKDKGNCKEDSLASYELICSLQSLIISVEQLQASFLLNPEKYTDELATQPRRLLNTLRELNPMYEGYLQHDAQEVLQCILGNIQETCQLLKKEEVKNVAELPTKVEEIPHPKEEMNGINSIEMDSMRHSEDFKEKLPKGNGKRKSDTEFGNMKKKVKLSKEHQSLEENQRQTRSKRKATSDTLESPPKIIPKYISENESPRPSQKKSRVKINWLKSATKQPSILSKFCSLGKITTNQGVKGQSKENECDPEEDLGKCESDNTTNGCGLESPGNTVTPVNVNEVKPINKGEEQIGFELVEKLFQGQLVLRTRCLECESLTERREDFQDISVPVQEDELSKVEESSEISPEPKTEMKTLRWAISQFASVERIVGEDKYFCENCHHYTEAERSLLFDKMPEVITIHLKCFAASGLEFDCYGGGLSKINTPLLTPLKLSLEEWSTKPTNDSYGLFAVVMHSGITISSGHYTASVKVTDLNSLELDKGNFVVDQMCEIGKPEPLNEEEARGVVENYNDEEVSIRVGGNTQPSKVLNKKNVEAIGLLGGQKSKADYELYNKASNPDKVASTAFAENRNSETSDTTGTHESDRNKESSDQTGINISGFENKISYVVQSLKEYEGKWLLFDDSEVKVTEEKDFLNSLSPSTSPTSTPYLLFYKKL
Experiment [8] concerns the target Glucocorticoid receptor (Homo sapiens) (UniProt P04150). The experiment in a line: GR-GFP Redistribution (AID 450;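 active = compounds whose dose series gives a full or clear partial fitted curve of increased nuclear translocation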; also: potency is read from the fitted curve at half-maximal effect). Conditions: U2OS GR-GFP nuclear translocation, laser cytometry, 2 h.
Experiment [9] shares this target. The experiment in a line: GR-EFC Redistribution (AID 451; calls by dose curve; also: potency is read from the fitted curve at half-maximal effect). Conditions: CHO-K1 GR-EFC translocation, beta-gal luminescence, 2 h. A digest of the protocol: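 CHO-K1 cells stably expressing nuclear-localized β-gal enzyme acceptor and GR fused C-terminally to the enzyme donor fragment; ligand-driven nuclear translocation restores β-gal by complementation. Compounds titrated up to 46 uM final, 2 h at 37 °C; luminescence read.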

The target of experiment [10] is ATP-dependent 6-phosphofructokinase (Trypanosoma brucei brucei) (UniProt O15648). The experiment in a line: qHTS Assay to Find Inhibitors of T. brucei phosphofructokinase: hit validation (AID 492961). Put shortly:
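Reaction: 0.1 M triethanolamine pH 8.0, 5 mM MgCl2, F6P 0.5 mM, ATP 0.1 mM, PFK 1.25 nM, 45 min RT. Read-out: ADP-Glo luminescence. Analysis: concentration-response fits, classed by r2 and efficacy.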

Experiment [11] concerns the target Luciferin 4-monooxygenase (Photinus pyralis) (UniProt P08659). Briefly: Biochemical firefly luciferase enzyme assay for NPC (AID 624030).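 Also: purified P. pyralis luciferase at 10 nM with luciferin and ATP substrate; 0% = DMSO and -100% = full luciferase inhibition by PTC124 control; nearly all actives have a fitted effect of over 70% in size.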 A digest of the protocol: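 Counter-screen for direct inhibition of the luciferase enzyme by approved-drug library compounds, run at 10 nM enzyme in 50 mM Tris acetate (final). Luminescence was read within 5 min of enzyme-buffer addition and normalized to PTC124 versus DMSO (0%).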

Experiment [12] is described as follows: qHTS profiling for inhibitors of Plasmodium falciparum proliferation (AID 504749).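 Also: 0% = DMSO vehicle and full inhibition = artemisinin control; nearly all actives have a fitted effect of over 60% in size.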 The note with it: P. falciparum in erythrocytes, SYBR Green DNA, 72 h, at 12.8 µM (top of the series). A digest of the protocol: (§1)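 Quantitative HTS: compounds pinned into medium, infected erythrocytes added (0.3% parasitemia, 2.5% hematocrit), 72 h culture at 37 C under 5% CO2. Saponin/Triton lysis with SYBR Green I, overnight RT, then fluorescence read.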

A further experiment has as its system C2A. The description is as above. Conditions: P. falciparum in erythrocytes, SYBR Green DNA, 72 h; series mostly up to 12.8 µM. A digest of the protocol:
as §1

Another experiment relates to CP217. Described as above. The note with it: P. falciparum in erythrocytes, SYBR Green DNA, 72 h; series mostly up to 12.8 µM. Put shortly:
as §1

Another experiment relates to CP238. The experiment is described as above. Conditions: P. falciparum in erythrocytes, SYBR Green DNA, 72 h; series mostly up to 12.8 µM. A digest of the protocol:
as §1

In a further experiment the test system is CP250. Described as above. The note with it: P. falciparum in erythrocytes, SYBR Green DNA, 72 h; series mostly up to 12.8 µM. Put shortly:
as §1

For the next experiment, the system named is CP252. The experiment is described as above. Conditions: P. falciparum in erythrocytes, SYBR Green DNA, 72 h; series mostly up to 12.8 µM. A digest of the protocol: as §1
The subject of another experiment is FAB9. The experiment is described as above. The note with it: P. falciparum in erythrocytes, SYBR Green DNA, 72 h; series mostly up to 12.8 µM. Put shortly: as §1
The next experiment has as its system HB3. Described as above. The note with it: P. falciparum in erythrocytes, SYBR Green DNA, 72 h; series mostly up to 12.8 µM. Put shortly:
as §1

In a further experiment the test system is SC27B. The description is as above. The note with it: P. falciparum in erythrocytes, SYBR Green DNA, 72 h; series mostly up to 12.8 µM. Put shortly: as §1
[13] abbreviates: measured here: cell count channel max response.
Setting [14] is: measured here: lipid channel max response.

Chain of Luciferin 4-monooxygenase (Photinus pyralis) (P08659 whole entry, looked up): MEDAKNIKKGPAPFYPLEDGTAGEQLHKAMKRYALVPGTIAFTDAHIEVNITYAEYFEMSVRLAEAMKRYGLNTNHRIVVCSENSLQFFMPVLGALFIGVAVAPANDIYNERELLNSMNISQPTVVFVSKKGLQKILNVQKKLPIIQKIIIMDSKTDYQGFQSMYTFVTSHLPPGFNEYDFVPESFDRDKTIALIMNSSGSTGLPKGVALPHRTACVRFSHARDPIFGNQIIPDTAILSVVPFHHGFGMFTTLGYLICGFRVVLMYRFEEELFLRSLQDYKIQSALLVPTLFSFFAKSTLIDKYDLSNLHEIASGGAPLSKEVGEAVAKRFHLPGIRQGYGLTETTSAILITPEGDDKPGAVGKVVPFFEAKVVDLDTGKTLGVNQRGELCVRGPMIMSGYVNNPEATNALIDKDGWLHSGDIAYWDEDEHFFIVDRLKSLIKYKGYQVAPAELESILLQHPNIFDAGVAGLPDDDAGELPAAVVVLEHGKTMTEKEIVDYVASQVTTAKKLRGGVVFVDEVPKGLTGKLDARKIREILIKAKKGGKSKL
Chain of 3',5'-cyclic-AMP phosphodiesterase 4B (Homo sapiens) (Q07343 whole entry, looked up): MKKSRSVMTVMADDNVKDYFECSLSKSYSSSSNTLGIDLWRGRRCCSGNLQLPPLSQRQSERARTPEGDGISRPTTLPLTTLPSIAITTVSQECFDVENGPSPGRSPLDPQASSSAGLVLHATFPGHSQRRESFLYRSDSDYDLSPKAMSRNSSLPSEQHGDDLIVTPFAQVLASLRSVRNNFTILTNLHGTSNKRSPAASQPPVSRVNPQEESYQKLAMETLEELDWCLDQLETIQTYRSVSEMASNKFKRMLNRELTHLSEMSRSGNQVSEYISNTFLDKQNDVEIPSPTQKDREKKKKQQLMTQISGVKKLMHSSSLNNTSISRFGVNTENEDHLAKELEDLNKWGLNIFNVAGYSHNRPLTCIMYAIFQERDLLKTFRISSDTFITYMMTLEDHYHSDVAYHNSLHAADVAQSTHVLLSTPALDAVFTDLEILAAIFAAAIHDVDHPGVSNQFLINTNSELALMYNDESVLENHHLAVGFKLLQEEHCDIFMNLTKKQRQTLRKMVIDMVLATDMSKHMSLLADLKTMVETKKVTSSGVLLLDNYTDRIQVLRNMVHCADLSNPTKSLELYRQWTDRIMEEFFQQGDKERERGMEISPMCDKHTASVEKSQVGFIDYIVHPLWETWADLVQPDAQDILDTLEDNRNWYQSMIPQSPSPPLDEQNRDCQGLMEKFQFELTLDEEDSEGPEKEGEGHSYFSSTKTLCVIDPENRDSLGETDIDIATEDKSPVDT
Chain of ATP-dependent 6-phosphofructokinase (Trypanosoma brucei brucei) (O15648 whole entry, looked up): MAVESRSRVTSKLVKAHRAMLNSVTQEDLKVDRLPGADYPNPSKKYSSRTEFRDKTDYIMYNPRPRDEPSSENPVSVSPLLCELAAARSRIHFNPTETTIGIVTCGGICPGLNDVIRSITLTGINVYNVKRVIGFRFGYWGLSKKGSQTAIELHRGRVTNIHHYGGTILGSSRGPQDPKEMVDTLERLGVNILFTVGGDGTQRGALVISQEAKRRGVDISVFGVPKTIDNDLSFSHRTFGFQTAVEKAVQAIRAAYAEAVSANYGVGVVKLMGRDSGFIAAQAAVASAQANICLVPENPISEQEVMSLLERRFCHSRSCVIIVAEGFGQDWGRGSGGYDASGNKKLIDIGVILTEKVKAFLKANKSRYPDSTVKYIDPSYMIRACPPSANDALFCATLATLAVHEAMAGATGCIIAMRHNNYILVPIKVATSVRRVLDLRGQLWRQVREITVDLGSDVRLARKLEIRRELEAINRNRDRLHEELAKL
Chain of Glucocorticoid receptor (Homo sapiens) (P04150 whole entry, looked up, the tested form may be a part): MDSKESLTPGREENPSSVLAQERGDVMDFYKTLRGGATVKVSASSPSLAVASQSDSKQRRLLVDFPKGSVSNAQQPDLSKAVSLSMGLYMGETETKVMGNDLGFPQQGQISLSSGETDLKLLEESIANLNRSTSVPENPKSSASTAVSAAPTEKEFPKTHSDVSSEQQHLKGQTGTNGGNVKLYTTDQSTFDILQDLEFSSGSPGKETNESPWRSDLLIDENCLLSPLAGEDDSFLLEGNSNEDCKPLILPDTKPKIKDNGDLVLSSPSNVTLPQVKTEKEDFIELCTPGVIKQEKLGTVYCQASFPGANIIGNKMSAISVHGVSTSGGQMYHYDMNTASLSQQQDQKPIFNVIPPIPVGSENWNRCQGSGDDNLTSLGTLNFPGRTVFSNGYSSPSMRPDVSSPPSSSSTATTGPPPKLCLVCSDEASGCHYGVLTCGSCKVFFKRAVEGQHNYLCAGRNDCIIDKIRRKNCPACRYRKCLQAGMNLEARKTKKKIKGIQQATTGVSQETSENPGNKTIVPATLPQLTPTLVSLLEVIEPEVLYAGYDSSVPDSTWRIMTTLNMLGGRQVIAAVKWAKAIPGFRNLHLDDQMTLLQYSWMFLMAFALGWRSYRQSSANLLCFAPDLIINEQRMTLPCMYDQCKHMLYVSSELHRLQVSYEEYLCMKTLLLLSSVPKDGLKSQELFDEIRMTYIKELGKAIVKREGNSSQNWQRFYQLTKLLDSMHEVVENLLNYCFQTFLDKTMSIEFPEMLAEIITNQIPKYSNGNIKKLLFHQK

Take `NCCC[C@H](N)CC(=O)N[C@H]1CNC(=O)[C@@H]([C@@H]2C[C@H](O)N=C(N)N2)NC(=O)/C(=C/NC(N)=O)NC(=O)[C@@H](CO)NC(=O)[C@@H](CO)NC1=O` (β3hOrn-[Dap][dS][dS][ΔAla(Z-3-ureido)][X1]; lactam 1-C): the result in experiment [1], in experiment [3] and in [5] was inactive. Besides, the values for the activity change, negative = inhibition in [2] and in experiment [6] were -11.1% (inactive) and 0.925% (inactive), respectively. For the same compound, the Potency entry in experiment [4] and in experiment [7] was “inactive” throughout. Further, the values for the max response in [6] (setting [13]) and in experiment [6] (setting [14]) were -7.09% and -7.39%, respectively.

In the case of `O=C(N[C@@H](CO)[C@@H](O)c1ccc([N+](=O)[O-])cc1)C(Cl)Cl`, the call in [1] and in experiment [3] was inactive. Moreover, the figures for the activity change, negative = inhibition in experiment [2] and in experiment [6] were -12.6% (inactive) and -1.53% (inactive), respectively. Also, the Potency result in experiment [4] and in experiment [7] was “inactive” throughout. Further, the max response was 11.1% in experiment [6] (setting [13]) and 8.81% in [6] (setting [14]).

Take `Cc1cccc(C)c1NC(=O)[C@H](C)N`: the activity change, negative = inhibition in experiment [2] was -7.54% (inactive); in experiment [6], -1.94% (inactive). In addition, the result in experiment [3], in [5] and in experiment [10] was inactive. For the same compound, the Potency in experiment [8] and in experiment [9] was > 20.6 µM (inactive) throughout. For the same compound, the Potency entry (in experiment [4]; in experiment [7]; in [11]; in the experiment on C2A; with CP217; in the experiment with CP238) was “inactive” in each case. Moreover, the Potency result with CP250, in the experiment on CP252, in the experiment on FAB9, in the experiment on HB3 and in the experiment with SC27B was “inactive” throughout. The max response was -3.54% in experiment [6] (setting [13]) and -7.81% in [6] (setting [14]). In addition, the activity, negative = inhibition was 7.15% (inactive) in experiment [12] (parasite line A) and 10.5% (inactive) in experiment [12] (parasite line B).

Regarding `C[N+]1(C)CC[C@@H](OC(=O)[C@@](O)(c2ccccc2)C2CCCC2)C1`, the result in experiment [1], in [3] and in experiment [5] was inactive. The activity change, negative = inhibition in experiment [2] was -43.8% (active); in experiment [6], -2.8% (inactive). Also, the Potency entry in experiment [4] and in [7] was “inactive” each time. The max response in [6] (setting [13]) was -7.92%; in experiment [6] (setting [14]) it was -10.3%.

On to `Cn1nnnc1SCC1=C(C(=O)O)N2C(=O)[C@@H](NC(=O)[C@@H](O)c3ccccc3)[C@@H]2SC1`, for which the compound was classed as inactive in experiment [1], in experiment [5] and in experiment [10]. Besides, the activity change, negative = inhibition is -2.02% (inactive) in experiment [2] and 2.73% (inactive) in experiment [6]. Besides, the Potency in experiment [8] and in experiment [9] was > 20.6 µM (inactive) each time. Also, the Potency entry (in [4]; in [7]; in experiment [11]; in the experiment with C2A; in the experiment on CP217; in the experiment on CP238) was “inactive” in each case. The Potency result in the experiment with CP250, in the experiment with CP252, in the experiment on FAB9, with HB3 and in the experiment on SC27B was “inactive” each time. Besides, the figures for the max response in experiment [6] (setting [13]) and in experiment [6] (setting [14]) were -4.52% and -13.8%, respectively. Besides, the activity, negative = inhibition in experiment [12] (parasite line A) is 11.7% (inactive); in [12] (parasite line B), 11% (inactive).

With `NC[C@@H]1O[C@H](O[C@H]2[C@H](O)[C@H](O[C@@H]3O[C@H](CO)[C@@H](O)[C@H](N)[C@@H]3O)[C@@H](N)C[C@H]2N)[C@@H](O)[C@H](O)[C@@H]1O`, the outcome in experiment [1], in [5] and in experiment [10] was inactive. Further, the activity change, negative = inhibition in [2] was -3.83% (inactive); in experiment [6] it was -4.16% (inactive). Moreover, the Potency in experiment [8] and in experiment [9] was > 20.6 µM (inactive) in each case. Further, the Potency result (in experiment [4]; in [11]; in the experiment on C2A; with CP217; with CP238; in the experiment on CP250) was “inactive” in each case. For the same compound, the Potency result with CP252, with FAB9, in the experiment with HB3 and with SC27B was “inactive” throughout. The values for the max response in experiment [6] (setting [13]) and in experiment [6] (setting [14]) were -1.61% and -7%, respectively. Also, the results for the activity, negative = inhibition in experiment [12] (parasite line A) and in experiment [12] (parasite line B) were 3.46% (inactive) and 7.68% (inactive), respectively.
